High-throughput results from PubChem.
ATXN2 expr inh = Primary qHTS for Inhibitors of ATXN expression; Potency, µM (top dose mostly 57 µM), for the others: top-dose activity change, negative = inhibition, hits mostly inhibitors; actives 0.72% (n = 360,000); HEK-293 ATXN2-luciferase reporter, luminescence, 24 h; also: potency is read from the fitted curve at half-maximal effect; % is scaled to controls: 0 for no effect and ±100 for the full control effect; nearly all actives have a fitted effect of over 55% in size
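ATXN2-luciferase reporter cells (luciferase flanked by upstream and downstream ATXN2 gene portions) were treated 24 h at 37 °C with compounds at up to 57 uM. SteadyGlo luminescence gave expression; GF-AFC fluorescence gave viability.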
D3 antag = qHTS of D3 Dopamine Receptor Antagonist: qHTS; D3R cells, DiscoveRx beta-arrestin luminescence, antagonist mode; hits give low values; max response, negative = inhibition, %; actives 2.5% (n = 360,000); AID 652054, 2013; in the data active = max response below about -50%; inconclusive = no clear call, values can overlap the other calls; also: % is scaled to controls: 0 for no effect and ±100 for the full control effect
Target sequence (P35462 whole entry, looked up): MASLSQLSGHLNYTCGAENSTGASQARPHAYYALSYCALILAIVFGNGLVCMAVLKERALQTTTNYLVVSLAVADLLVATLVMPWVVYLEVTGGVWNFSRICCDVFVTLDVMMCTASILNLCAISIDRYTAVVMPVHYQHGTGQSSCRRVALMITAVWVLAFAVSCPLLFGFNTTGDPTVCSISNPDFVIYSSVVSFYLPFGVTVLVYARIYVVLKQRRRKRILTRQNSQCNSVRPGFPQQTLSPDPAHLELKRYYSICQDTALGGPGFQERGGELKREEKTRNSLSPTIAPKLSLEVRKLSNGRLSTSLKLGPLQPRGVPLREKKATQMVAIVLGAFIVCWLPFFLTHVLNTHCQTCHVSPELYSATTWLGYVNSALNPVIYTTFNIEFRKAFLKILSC
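Cells plated overnight at 1500 cells/well, then exposed to library compounds with dopamine controls for 90 minutes at 37 degrees C. DiscoveRx reagent added for 30–60 minutes at room temperature; luminescence read, quantitative HTS format.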
S2 tox = Viability Counterscreen for Primary qHTS for Inhibitors of ATXN expression; S2 cells (HEK-293 line with an ATXN2-luciferase reporter) viability, CellTiter-Fluor protease fluorescence, 24 h; Potency, µM (highest dose often 56.7 µM), hits mostly cytotoxic; actives 0.49% (n = 400,000); AID 651635, 2014; also: potency is read from the fitted curve at half-maximal effect; nearly all actives have a fitted effect of over 40% in size
HepG2 viability = qHTS for Inhibitors of TGF-b: Cytotox Counterscreen | actives 0.76% (n = 410,000) | Potency, µM (highest dose often 46.1 µM), inactives show at the highest dose activity change, negative = cytotoxicity, most hits filed as cytotoxic | AID 588856, 2011 | HepG2 CAGA-GFP viability, ATP luminescence, 18 h; also: potency is read from the fitted curve at half-maximal effect
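CellTiter-Glo luminescence gave cytotoxicity after 18 hours at 37 degrees C. The cells were HepG2 CAGA-GFP in 1% FBS DMEM, stimulated with 500 pg/mL TGF-beta after compound addition. %Activity was normalised to no-cell wells (complete cell-killing) and DMSO (no toxicity), and curves were fitted and classified.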
TGFb inhibitor = qHTS for Inhibitors of TGF-b; AID 588855, 2011; actives 1.2% (n = 410,000); Potency, µM (highest dose often 46.1 µM), for inactives: top-dose activity, negative = inhibition, actives largely listed as inhibitors; HepG2 CAGA-GFP TGF-b/SMAD3 reporter, GFP fluorescence, 18 h; TGF-beta stimulated, 500 pg/mL final; also: potency is read from the fitted curve at half-maximal effect; % is scaled to controls: 0 for no effect and ±100 for the full control effect; nearly all actives have a fitted effect of over 65% in size
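Inhibition was scored as loss of TGF-beta-induced (500 pg/mL final, 18 hours, 37 degrees C) GFP in HEPG2 cells carrying a CAGA-GFP reporter, in DMEM with 1% FBS. Well GFP was summed per cell; Activity was normalised to unstimulated and stimulated DMSO wells, then concentration-response fitting.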
DRD3 agonist = qHTS of D3 Dopamine Receptor Agonist: qHTS; D3R DiscoveRx beta-arrestin cells, luminescence, 90 min; max activation, %; actives 0.58% (n = 410,000); AID 652048, 2013; in the data active = max activation above about 30%; also: 0% is about no effect
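Agonist-mode cell screen: cells plated at 1500/well and incubated overnight at 37 °C, then exposed to library compounds for 90 min at 37 °C. Detection reagent was added for 30–60 min at room temperature, and luminescence was read.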
* hit, by the source's call; ! = repeats disagree. Sampled rows, rich in hits. Any-hit rate of the full collection: about 4.7%. Unless noted, calls follow the shape of the dose curve; as a rule, active = well fitted curve in the direction sought with a large enough effect; inconclusive = small, poorly fitted or top-dose-only effect, or another doubt; inactive = no such curve, though single readings can be large; an effect the other way counts as inactive or inconclusive.

Screening C=CCSc1nc2ccccc2n1C(=O)/C=C/c1ccc(OC)c(OC)c1 returned ATXN2 expr inh 14.1µM*, D3 antag -9.5, S2 tox 10µM*, HepG2 viability -9.2%, TGFb inhibitor -6.3% and DRD3 agonist -17.2.
Screening COCC1CCCN(c2nc(CN3CCN(C(=O)c4ccco4)CC3)nc3ccccc23)C1 (stereo unspecified) returned S2 tox inactive.
O=C(CN1CCC(C(=O)c2ccc(F)cc2)CC1)Nc1ccccc1 was read as ATXN2 expr inh -11.2%, D3 antag -80.5*, S2 tox inactive, HepG2 viability -25.1%, TGFb inhibitor inconclusive and DRD3 agonist -27.6.
O=C1C=C(c2ccc(OC(F)(F)F)cc2)C[C@@H](c2ccc(F)cc2)C1 was read as ATXN2 expr inh -13.7%, D3 antag 0.0, S2 tox inactive, HepG2 viability -21.6%, TGFb inhibitor -15.8% and DRD3 agonist 13.6.
For COc1cccc(CNC(=O)c2sc3nc[nH]c(=O)c3c2C)c1 the results were HepG2 viability -14.8%, TGFb inhibitor -7.5% and DRD3 agonist -8.7.
CCOC(=O)c1ccc(NC(=O)c2nc[nH]c2C(=O)N[C@@H](CC(C)C)C(=O)OC(C)(C)C)cc1 was read as ATXN2 expr inh -15.7%, D3 antag 4.7, S2 tox inactive, HepG2 viability -24.0%, TGFb inhibitor inconclusive and DRD3 agonist -2.0.
Cc1sc(NC(=O)c2ccco2)c(CN2CCN(c3ccccn3)CC2)c1C was read as ATXN2 expr inh -13.7%, D3 antag 19.1, S2 tox inconclusive, HepG2 viability -0.2%, TGFb inhibitor -15.8% and DRD3 agonist 17.0.
For CCOC(=O)c1c(CN2CCN(C)CC2)oc2ccc(O)cc12 the results were ATXN2 expr inh -4.1%, D3 antag -54.4*, S2 tox inactive, HepG2 viability 3.4%, TGFb inhibitor -0.4% and DRD3 agonist -2.8.
`Cc1nc2ccn(Cc3cccs3)c(=O)c2cc1C(=O)N1CCN(c2ccccc2F)CC1` gave HepG2 viability -22.3%, TGFb inhibitor 20µM* and DRD3 agonist -9.7.
Cc1ccc(C)c(/C=C/C(=O)c2ccccc(=O)c2O)c1 was read as ATXN2 expr inh 17.8µM*, D3 antag -51.3*, S2 tox inconclusive, HepG2 viability -70.1%, TGFb inhibitor inconclusive and DRD3 agonist -18.5.
CC(=O)/C=C/n1c(=S)oc2ccccc21 was read as ATXN2 expr inh inconclusive, D3 antag -85.5*, HepG2 viability 15.8µM*, TGFb inhibitor 6.31µM* and DRD3 agonist -34.3.
O=C1c2cccc(OCc3ccc(F)cc3)c2CCN1Cc1ccccc1 was read as ATXN2 expr inh -18.4%, D3 antag 10.3, S2 tox inactive, HepG2 viability -36.0%, TGFb inhibitor 17.8µM* and DRD3 agonist 8.1.
`Cc1ccccc1N=C(NOCc1ccccc1)c1nonc1N` gave ATXN2 expr inh 2.3%, D3 antag 12.2, S2 tox inactive, HepG2 viability -3.5%, TGFb inhibitor -40.4% and DRD3 agonist -4.1.
For COC(=O)c1ccccc1NC(=O)c1nc(S(=O)(=O)Cc2ccccc2)ncc1Cl the results were D3 antag -77.4*, S2 tox inconclusive, HepG2 viability -17.8%, TGFb inhibitor 0.8% and DRD3 agonist -0.8.
`COc1ccc(N/N=C(/N=Nc2nc(C)cc(=O)[nH]2)c2ccccc2)cc1` gave ATXN2 expr inh inconclusive, D3 antag -56.5*, S2 tox 28.2µM*, HepG2 viability -44.8%, TGFb inhibitor inconclusive and DRD3 agonist -5.9.
For CN1C[C@@H]2C(c3ccc(Cl)nc3)C3(c4ccc(C#N)cc4)CC2(C3)[C@H]1c1ccccc1 (stereo partly specified) the results were ATXN2 expr inh -22.8%, D3 antag inconclusive, S2 tox inactive, HepG2 viability -20.2%, TGFb inhibitor inconclusive and DRD3 agonist -15.3.
For CCC(=O)NC(c1cccs1)c1cc([N+](=O)[O-])c2cccnc2c1O (stereo unspecified) the results were ATXN2 expr inh inconclusive, D3 antag -69.2*, S2 tox inconclusive, HepG2 viability -47.3%, TGFb inhibitor inconclusive and DRD3 agonist -23.2.
For O=c1ccsn1Cc1ccccc1 the results were ATXN2 expr inh 12.3%, D3 antag inconclusive, S2 tox inactive, HepG2 viability -29.6%, TGFb inhibitor inconclusive and DRD3 agonist -24.1.
Cc1ccc(N=C(NOCc2ccc(Cl)cc2Cl)c2nonc2N)c(C)c1 was read as ATXN2 expr inh -36.9%, D3 antag -0.2, S2 tox inactive, HepG2 viability -45.1%, TGFb inhibitor 15.8µM* and DRD3 agonist -14.9.
For COc1ccc(/C=N/N2CCN(c3ccc(Cl)cc3)CC2)cc1 the results were ATXN2 expr inh -8.2%, D3 antag -1.6, S2 tox inactive, HepG2 viability -13.4%, TGFb inhibitor -2.3% and DRD3 agonist -2.3.
Screening Cc1cccc(C)c1Nc1nn2c(=O)c3cc4c(cc3nc2s1)OCO4 returned ATXN2 expr inh 6.9%, S2 tox inactive, HepG2 viability 6.1%, TGFb inhibitor 19.9% and DRD3 agonist 5.0.
COc1ccc(/C=C(\C#N)c2nc(-c3cc4c(ccc5ccccc54)oc3=O)cs2)cc1O was read as HepG2 viability -1.0%, TGFb inhibitor 6.0% and DRD3 agonist 2.5.
`CC(=O)c1cc(-c2ccccc2)n(CC(=O)NC2CCCCCC2)c1C` gave HepG2 viability -4.0%, TGFb inhibitor inconclusive and DRD3 agonist -5.6.
Screening CCOC(=O)c1ccc(N2C(=O)c3n[nH]c(-c4cccs4)c3C2c2cccc(OC)c2)cc1 (stereo unspecified) returned ATXN2 expr inh inconclusive, S2 tox inconclusive, HepG2 viability -50.7%, TGFb inhibitor 1.78µM* and DRD3 agonist -11.1.
`CCOc1ccc(N=C/C=C/c2ccccc2)c(O)c1` gave D3 antag -19.6, S2 tox inconclusive, HepG2 viability -120.8%, TGFb inhibitor 14.1µM* and DRD3 agonist 5.7.
`O=C(NCc1ccccn1)c1cnn(-c2ncc3c(n2)-c2ccccc2CC3)c1C1CC1` gave S2 tox inactive.
